Experimental data reported in PubChem BioAssay.
The source made the active and inactive calls.

Tests used:
[1] = binders of probe aFSTL3 on microarray, primary screen, stem cell growth factor project, biochemical, small-molecule microarray, fluorescence 635/667 (AID 1064); settings: higher = more signal;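 note: measures binding of the biotinylated anti-FSTL3 antibody to printed compounds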
[2] = binders from COS7 lysate, DM2A8 probe, primary screen, torsin A project, cell lysate, small-molecule microarray, fluorescence 635/667 (AID 1065); settings: higher = more signal, COS7 lysate expressing mutant human TOR1A
[3] = binders of probe aFGF2 on microarray, primary screen, stem cell growth factor project, biochemical, small-molecule microarray, fluorescence 635/667 (AID 1067); settings: higher = more signal;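 note: measures binding of biotinylated aFGF2 protein to printed compounds on slides; z-score merges feature fluorescence and signal-to-noise across triplicate slides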
[4] = binders of probe aFGF10 on microarray, primary screen, stem cell growth factor project, biochemical, small-molecule microarray, fluorescence 635/667 (AID 1071); settings: higher = more signal;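 note: score merges 667 nm spot intensity and signal to noise from triplicate slides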
[5] = molecular target: Neurogenic locus notch homolog protein 2 (Homo sapiens) (UniProt Q04721); test: Notch2 binders on small-molecule microarrays, primary screen, biochemical, small-molecule microarray, 635 nm fluorescence, stem cell growth factors (AID 1073); settings: Notch2 binding, higher = more signal
[6] = molecular target: Pro-neuregulin-1, membrane-bound isoform (Homo sapiens) (UniProt Q02297); test: NRG1 binders on small-molecule microarrays, primary screen, psychiatric disease protein project, biochemical, small-molecule microarray, fluorescence 635/667 (AID 1075); settings: NRG1 binding, 635 nm fluorescence, higher = more signal;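 note: score combines 667 nm spot fluorescence with signal to noise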
[7] = system: Neuregulin-1 EGF-like domain; test: binders of neuregulin-1 EGF-like domain, primary screen, biochemical, small-molecule microarray, 635 nm fluorescence (AID 1081); settings: small-molecule microarray binding, higher = more signal;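 note: binding of the protein to compounds printed on small-molecule microarray slides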
[8] = FRG1 promoter luciferase signal modulators, primary screen, FRG1 inhibition for FSHD, cell-based, C2C12 myotubes, firefly/Renilla luciferase, luminescence (AID 1084); settings: higher = more signal, called active from +8 up or from −8 down
[9] = binders of probe aFST on microarray, primary screen, stem cell growth factor project, biochemical, small-molecule microarray, fluorescence 635/667 (AID 1086); settings: higher = more signal;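 note: score merges 667 nm fluorescence with signal-to-noise of each printed compound spot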
[10] = binders of probe aHhip on microarray, primary screen, stem cell growth factor project, biochemical, small-molecule microarray, fluorescence 635/667 (AID 1087); settings: higher = more signal;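 note: score merges spot fluorescence at 667nm with spot signal to noise ratio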
[11] = system: PRMT1 (protein arginine N-methyltransferase 1); test: PRMT1 binders on small-molecule microarrays, primary screen, biochemical, small-molecule microarray, 635 nm fluorescence (AID 1088); settings: small-molecule microarray binding, higher = more signal;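 note: binding of Prmt1 protein to compounds spotted on small-molecule microarray slides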
[12] = yeast growth modulation, basal conditions, primary screen, YJM789 clinical isolate, OD600, 24 h (AID 1089);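 note: growth of clinical yeast isolate S. cerevisiae YJM 789 seeded 1000 cells per well; test concentration not given here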; settings: S. cerevisiae YJM789 growth, higher = more signal, called active from +8 up or from −8 down
[13] = fission yeast growth modulation, primary screen, strain 972, OD600, 24 h, no modulator (AID 1090);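 note: basal condition with compound alone and no growth modifier present; test concentration not given here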; settings: S. pombe 972 growth, higher = more signal, called active from +8 up or from −8 down
[14] = S. cerevisiae growth modulation with rapamycin, primary screen, strain BY4716, OD600, 96 h (AID 1091); settings: higher = more signal, called active from +8 up or from −8 down; note: test concentration not given here
[15] = molecular target: Torsin-1A-interacting protein 2 (Homo sapiens) (UniProt Q8NFQ8); test: LULL1 binders on small-molecule microarray, primary screen, cell lysate, human LULL1 lysate, 635/667 nm fluorescence (AID 1092); settings: hLULL1 lysate binding, 635 nm fluorescence, higher = more signal;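 note: probe is lysate of COS7 cells overexpressing human LULL1; score merges per-feature 667 nm fluorescence with signal-to-noise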
[16] = E. coli growth modulation, two-sided OD650, primary screen, E. coli filamentation project, strain DRC41, 24 h (AID 1093); settings: OD650, 24 h, higher = more signal, called active from +8 up or from −8 down;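 note: MC1000 strain lacking acrAB efflux and sulA so SOS filamentation is blocked; test concentration not given here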
[17] = small-molecule microarray binders of probe aLefty2, primary screen, biochemical, biotinylated probe, 635/667 nm fluorescence (AID 1094); settings: higher = more signal;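 note: score merges spot fluorescence near 667 nm with spot signal-to-noise ratio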
[18] = system: Noggin (protein binding on small-molecule microarray); test: Noggin binders on small-molecule microarray, primary screen, biochemical, 635/667 nm fluorescence (AID 1095); settings: 635 nm fluorescence, higher = more signal;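 note: score merges 667 nm feature fluorescence with signal to noise over triplicate slides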
[19] = molecular target: Neurogenic locus notch homolog protein 3 (Homo sapiens) (UniProt Q9UM47); test: NOTCH3 binders on small-molecule microarray, primary screen, biochemical, 635/667 nm fluorescence (AID 1096); settings: NOTCH3 binding, 635 nm fluorescence, higher = more signal
[20] = small-molecule microarray binders of probe aEGFR, primary screen, biochemical, biotinylated probe, 635/667 nm fluorescence (AID 1097); settings: higher = more signal;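 note: probe is a biotinylated anti-EGFR antibody binding compounds printed on slides; score combines fluorescence near 667 nm and signal to noise of each spot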

Chain of Pro-neuregulin-1, membrane-bound isoform (Homo sapiens) (Q02297 whole entry, looked up, the tested form may be a part, canonical isoform): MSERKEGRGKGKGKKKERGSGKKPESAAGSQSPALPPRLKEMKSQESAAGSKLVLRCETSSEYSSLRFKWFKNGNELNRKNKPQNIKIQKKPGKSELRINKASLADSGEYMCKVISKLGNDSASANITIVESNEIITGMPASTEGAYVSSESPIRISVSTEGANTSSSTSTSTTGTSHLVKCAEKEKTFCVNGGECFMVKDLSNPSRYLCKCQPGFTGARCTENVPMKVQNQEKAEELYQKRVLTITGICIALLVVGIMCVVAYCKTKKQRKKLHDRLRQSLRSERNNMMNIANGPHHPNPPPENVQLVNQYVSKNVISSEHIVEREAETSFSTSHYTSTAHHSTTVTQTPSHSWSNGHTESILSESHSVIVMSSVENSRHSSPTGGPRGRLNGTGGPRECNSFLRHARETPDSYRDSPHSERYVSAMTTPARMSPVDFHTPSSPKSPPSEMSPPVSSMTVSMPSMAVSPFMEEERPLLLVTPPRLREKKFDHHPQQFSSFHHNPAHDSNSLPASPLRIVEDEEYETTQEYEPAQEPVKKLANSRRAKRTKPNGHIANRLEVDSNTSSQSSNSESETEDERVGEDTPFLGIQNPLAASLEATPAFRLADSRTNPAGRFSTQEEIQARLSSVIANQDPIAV
Chain of Neurogenic locus notch homolog protein 3 (Homo sapiens) (Q9UM47 whole entry, looked up): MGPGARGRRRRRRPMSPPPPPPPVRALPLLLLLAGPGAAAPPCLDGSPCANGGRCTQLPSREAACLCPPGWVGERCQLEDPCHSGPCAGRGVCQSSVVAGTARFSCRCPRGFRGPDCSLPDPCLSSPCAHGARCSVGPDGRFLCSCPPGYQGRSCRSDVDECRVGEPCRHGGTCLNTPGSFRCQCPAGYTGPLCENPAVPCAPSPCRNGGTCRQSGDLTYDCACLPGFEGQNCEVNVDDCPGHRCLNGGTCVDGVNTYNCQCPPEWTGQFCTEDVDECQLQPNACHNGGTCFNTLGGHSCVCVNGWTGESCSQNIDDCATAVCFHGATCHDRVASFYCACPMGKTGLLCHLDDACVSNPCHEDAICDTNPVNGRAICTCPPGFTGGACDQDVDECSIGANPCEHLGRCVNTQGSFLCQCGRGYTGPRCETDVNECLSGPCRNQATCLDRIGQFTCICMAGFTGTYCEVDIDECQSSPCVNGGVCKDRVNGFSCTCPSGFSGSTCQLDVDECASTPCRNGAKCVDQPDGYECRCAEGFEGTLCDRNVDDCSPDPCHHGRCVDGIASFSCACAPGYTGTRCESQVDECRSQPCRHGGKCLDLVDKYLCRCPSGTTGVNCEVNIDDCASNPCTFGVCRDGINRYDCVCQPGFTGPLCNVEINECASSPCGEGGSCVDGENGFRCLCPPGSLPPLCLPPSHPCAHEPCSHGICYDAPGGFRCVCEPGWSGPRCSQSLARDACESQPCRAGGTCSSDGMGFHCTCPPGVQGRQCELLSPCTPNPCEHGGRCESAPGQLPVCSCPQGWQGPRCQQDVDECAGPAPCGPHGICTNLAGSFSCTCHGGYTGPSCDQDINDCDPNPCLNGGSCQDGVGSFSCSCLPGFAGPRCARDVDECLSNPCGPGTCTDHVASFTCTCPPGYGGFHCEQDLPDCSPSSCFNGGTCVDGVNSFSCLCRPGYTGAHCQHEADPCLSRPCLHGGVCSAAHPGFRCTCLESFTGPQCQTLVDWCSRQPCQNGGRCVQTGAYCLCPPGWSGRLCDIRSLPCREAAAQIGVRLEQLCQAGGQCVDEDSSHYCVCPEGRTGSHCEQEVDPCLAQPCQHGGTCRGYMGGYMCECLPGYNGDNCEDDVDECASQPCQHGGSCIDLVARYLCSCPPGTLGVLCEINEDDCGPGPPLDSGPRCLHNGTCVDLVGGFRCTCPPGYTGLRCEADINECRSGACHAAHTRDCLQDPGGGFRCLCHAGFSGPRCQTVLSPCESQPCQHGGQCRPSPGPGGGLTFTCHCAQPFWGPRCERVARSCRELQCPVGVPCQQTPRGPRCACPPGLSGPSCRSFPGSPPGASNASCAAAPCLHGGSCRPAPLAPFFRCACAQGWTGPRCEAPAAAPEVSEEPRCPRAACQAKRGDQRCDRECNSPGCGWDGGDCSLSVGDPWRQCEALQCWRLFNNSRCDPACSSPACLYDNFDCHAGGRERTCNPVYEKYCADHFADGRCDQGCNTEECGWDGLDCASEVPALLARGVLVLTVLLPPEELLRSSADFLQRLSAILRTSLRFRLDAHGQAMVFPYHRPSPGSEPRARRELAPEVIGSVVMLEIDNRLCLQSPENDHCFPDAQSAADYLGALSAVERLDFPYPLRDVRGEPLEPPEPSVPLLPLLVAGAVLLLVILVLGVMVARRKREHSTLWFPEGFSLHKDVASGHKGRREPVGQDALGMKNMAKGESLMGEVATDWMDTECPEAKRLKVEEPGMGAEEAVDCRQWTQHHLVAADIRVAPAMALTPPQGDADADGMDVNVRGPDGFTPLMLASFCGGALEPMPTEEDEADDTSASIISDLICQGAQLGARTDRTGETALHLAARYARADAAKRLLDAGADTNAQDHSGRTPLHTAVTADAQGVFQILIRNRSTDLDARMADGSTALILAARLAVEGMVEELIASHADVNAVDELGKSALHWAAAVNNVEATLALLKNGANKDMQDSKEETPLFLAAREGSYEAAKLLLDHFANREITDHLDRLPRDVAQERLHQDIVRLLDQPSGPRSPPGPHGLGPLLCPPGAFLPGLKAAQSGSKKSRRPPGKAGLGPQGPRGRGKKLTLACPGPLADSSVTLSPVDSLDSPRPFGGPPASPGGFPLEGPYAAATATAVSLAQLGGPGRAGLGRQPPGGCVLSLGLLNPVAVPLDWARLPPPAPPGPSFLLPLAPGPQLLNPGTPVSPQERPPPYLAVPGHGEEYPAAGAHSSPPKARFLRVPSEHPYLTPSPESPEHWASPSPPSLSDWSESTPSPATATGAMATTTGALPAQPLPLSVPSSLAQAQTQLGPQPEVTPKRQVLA
Chain of Torsin-1A-interacting protein 2 (Homo sapiens) (Q8NFQ8 whole entry, looked up): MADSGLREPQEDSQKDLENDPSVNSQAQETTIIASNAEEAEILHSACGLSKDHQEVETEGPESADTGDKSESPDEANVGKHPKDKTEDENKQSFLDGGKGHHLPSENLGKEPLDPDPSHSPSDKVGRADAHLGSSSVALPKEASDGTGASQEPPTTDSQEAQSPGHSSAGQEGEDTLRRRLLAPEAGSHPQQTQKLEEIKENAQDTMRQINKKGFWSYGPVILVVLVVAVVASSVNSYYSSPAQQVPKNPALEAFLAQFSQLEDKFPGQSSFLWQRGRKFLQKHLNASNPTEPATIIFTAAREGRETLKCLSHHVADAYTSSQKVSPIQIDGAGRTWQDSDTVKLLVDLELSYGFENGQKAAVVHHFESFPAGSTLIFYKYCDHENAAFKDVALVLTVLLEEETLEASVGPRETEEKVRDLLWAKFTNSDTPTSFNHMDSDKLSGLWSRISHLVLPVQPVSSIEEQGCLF

CC(=O)NCCCC[C@@H]1NC(=O)[C@@H]2C[C@H](C(=O)NCCCCCN)[C@H](c3cccc(OCCO)c3)N2C1=O
composite z-score [1]: -0.0173
composite z-score [2]: 1.92
composite z-score [3]: 0.0322
composite z-score [4]: 0.742
composite z-score [5]: 0.542
composite z-score [6]: 1.7
composite z-score [7]: 1.01
z-score [8]: 0.301 (inactive)
composite z-score [9]: 0.268
composite z-score [10]: -0.245
composite z-score [11]: 0.872
z-score [12]: -3.85 (inactive)
z-score [13]: -0.31 (inactive)
z-score [14]: -0.858 (inactive)
composite z-score [15]: 1.66
z-score [16]: 1.36 (inactive)
composite z-score [17]: 0.534
composite z-score [18]: 1.42
composite z-score [19]: 1.09
composite z-score [20]: 0.101

COc1cc2c(cc1O)C(C1CC1)N(C)CC2 (stereo not given)
composite z-score [1]: 0.646
composite z-score [2]: -0.616
composite z-score [3]: -0.104
composite z-score [4]: -0.874
composite z-score [5]: -0.531
composite z-score [6]: 0.63
composite z-score [7]: -0.197
z-score [8]: 0.0877 (inactive)
composite z-score [9]: -0.406
composite z-score [10]: -0.0994
composite z-score [11]: 0.153
z-score [12]: 0.814 (inactive)
z-score [13]: 0.74 (inactive)
z-score [14]: -0.531 (inactive)
composite z-score [15]: 0.0629
z-score [16]: -0.965 (inactive)
composite z-score [17]: 0.0112
composite z-score [18]: 0.0427
composite z-score [19]: -0.944
composite z-score [20]: -0.171

C=CCN1C(=O)[C@]2(CCC(=O)OC(C)(C)C)N=C(c3ccc(OCCCO)cc3)O[C@@H]2c2ccccc21
composite z-score [1]: 0.369
composite z-score [2]: 0.401
composite z-score [3]: -0.0791
composite z-score [4]: -0.475
composite z-score [5]: 0.729
composite z-score [6]: 0.811
composite z-score [7]: 0.542
z-score [8]: -2.29 (inactive)
composite z-score [9]: 0.0909
composite z-score [10]: -0.0994
composite z-score [11]: 1.08
z-score [12]: -2.22 (inactive)
z-score [13]: -1.56 (inactive)
z-score [14]: 3.46 (inactive)
composite z-score [15]: 2.02
z-score [16]: 1.06 (inactive)
composite z-score [17]: 0.128
composite z-score [18]: 0.501
composite z-score [19]: 0.772
composite z-score [20]: 0.401

COc1cc(NN2C(C(O)c3cc(OC)c(OC)c(OC)c3)C=CC3C(=O)N(C)C(=O)C32)cc(OC)c1OC (stereo not given)
composite z-score [1]: -0.0324
composite z-score [2]: 0.427
composite z-score [3]: -0.0613
composite z-score [4]: 0.899
composite z-score [5]: 1.34
composite z-score [6]: 1.98
composite z-score [7]: 1.23
z-score [8]: 0.78 (inactive)
composite z-score [9]: 0.572
composite z-score [10]: 0.12
composite z-score [11]: 0.986
z-score [12]: -0.871 (inactive)
z-score [13]: -0.724 (inactive)
z-score [14]: -0.0522 (inactive)
composite z-score [15]: 3.37
z-score [16]: -0.678 (inactive)
composite z-score [17]: 0.16
composite z-score [18]: -0.112
composite z-score [19]: 1.06
composite z-score [20]: 0.08

CCOC(=O)C[C@H]1[C@H](OC(=O)c2ccccc2-c2ccccc2)[C@@H](NC(=O)c2ccc3ccccc3c2)c2cc(OCCCO)ccc2N1C(=O)c1ccccc1
composite z-score [1]: -0.421
composite z-score [2]: 0.483
composite z-score [3]: -0.0277
composite z-score [4]: 1.03
composite z-score [5]: 0.299
composite z-score [6]: 0.12
composite z-score [7]: 0.965
z-score [8]: -0.201 (inactive)
composite z-score [9]: 0.0603
composite z-score [10]: 0.0373
composite z-score [11]: 0.633
z-score [12]: 0.393 (inactive)
z-score [13]: 0.379 (inactive)
z-score [14]: 1.98 (inactive)
composite z-score [15]: 0.683
z-score [16]: 0.356 (inactive)
composite z-score [17]: -0.0916
composite z-score [18]: 0.554
composite z-score [19]: 0.564
composite z-score [20]: 0.342

OCCCC1=CC(c2ccc(CN3CCCC3)cc2)N(Cc2cc3c(cc2Br)OCO3)CC1 (stereo not given)
composite z-score [1]: 0.492
composite z-score [2]: 0.52
composite z-score [3]: -0.135
composite z-score [4]: -0.373
composite z-score [5]: -0.108
composite z-score [6]: -0.384
composite z-score [7]: 0.748
z-score [8]: -0.0594 (inactive)
composite z-score [9]: 0.47
composite z-score [10]: -0.0237
composite z-score [11]: 0.233
z-score [12]: -2.55 (inactive)
z-score [13]: -1.35 (inactive)
z-score [14]: -0.705 (inactive)
composite z-score [15]: -0.692
z-score [16]: 0.497 (inactive)
composite z-score [17]: 0.112
composite z-score [18]: 0.386
composite z-score [19]: -0.102
composite z-score [20]: 0.0617

COc1ccc([Si](C)(C)[C@H]2[C@H](CC(=O)N(CCO)Cc3ccccc3)O[C@@]3(C(=O)N(C)c4c(Br)cc(C)cc43)[C@@H]2C)cc1
composite z-score [1]: 0.145
composite z-score [2]: 0.671
composite z-score [3]: -0.0861
composite z-score [4]: 0.208
composite z-score [5]: -0.0381
composite z-score [6]: 0.435
composite z-score [7]: 1.22
z-score [8]: -2.73 (inactive)
composite z-score [9]: 0.152
composite z-score [10]: 0.107
composite z-score [11]: 1.46
z-score [12]: -1.62 (inactive)
z-score [13]: -1.59 (inactive)
z-score [14]: 1.93 (inactive)
composite z-score [15]: 1.25
z-score [16]: 0.114 (inactive)
composite z-score [17]: 0.0256
composite z-score [18]: 1.79
composite z-score [19]: 0.758
composite z-score [20]: -0.126

C[N+](C)(C)CCCCCCNC(=O)[C@@H]1C[C@@H]2C(=O)N3CCC[C@H]3C(=O)N2[C@@H]1c1ccc(O)cc1
composite z-score [1]: -0.138
composite z-score [2]: 1.74
composite z-score [3]: -0.0788
composite z-score [4]: 0.571
composite z-score [5]: 0.43
composite z-score [6]: 0.317
composite z-score [7]: 1.34
z-score [8]: 3.36 (inactive)
composite z-score [9]: 0.648
composite z-score [10]: 0.21
composite z-score [11]: 1.43
z-score [12]: -0.913 (inactive)
z-score [13]: 0.214 (inactive)
z-score [14]: -0.696 (inactive)
composite z-score [15]: 2.9
z-score [16]: 0.2 (inactive)
composite z-score [17]: -0.0216
composite z-score [18]: 1.4
composite z-score [19]: 1.03
composite z-score [20]: 0.0401

CCCCCCc1nc(Cc2cc(OC)c(OC)c(OC)c2)cc2c1[Si](C(C)C)(C(C)C)OC2
composite z-score [1]: -0.288
composite z-score [2]: -0.117
composite z-score [3]: -0.0909
composite z-score [4]: 0.0277
composite z-score [5]: -0.196
composite z-score [6]: -0.184
composite z-score [7]: -0.434
z-score [8]: 1.06 (inactive)
composite z-score [9]: -0.0763
composite z-score [10]: -0.0427
composite z-score [11]: -0.114
z-score [12]: 0.654 (inactive)
z-score [13]: -0.0595 (inactive)
z-score [14]: 0.0907 (inactive)
composite z-score [15]: -0.233
z-score [16]: -0.527 (inactive)
composite z-score [17]: -0.0985
composite z-score [18]: 0.158
composite z-score [19]: -0.0693
composite z-score [20]: -0.232

CC1CC/C=C\[C@H]2OC34C=CCN(C(C)(C)C)C(=O)[C@H]3N(CCCCCO)C(=O)[C@@H]4C2C(=O)O1 (stereo not given in full)
composite z-score [1]: -0.108
composite z-score [2]: -0.688
composite z-score [3]: -0.172
composite z-score [4]: -0.817
composite z-score [5]: -1.57
composite z-score [6]: 0.299
composite z-score [7]: 0.479
z-score [8]: -0.0661 (inactive)
composite z-score [9]: -0.581
composite z-score [10]: -0.261
composite z-score [11]: -0.187
z-score [12]: -0.0244 (inactive)
z-score [13]: 0.531 (inactive)
z-score [14]: -0.615 (inactive)
composite z-score [15]: -0.0626
z-score [16]: -0.129 (inactive)
composite z-score [17]: -0.261
composite z-score [18]: -0.673
composite z-score [19]: -0.284
composite z-score [20]: -0.262
